High-throughput results (PubChem)
JMJD2A Tudor inh – blocks the human JMJD2A Tudor domain. O75164. AlphaScreen JMJD2A-Tudor / H3K4me3 peptide binding. Potency, µM (titrated, usually from 114 µM), without a hit: top-dose activity change, negative = inhibition, actives largely listed as inhibitors. 390,000 tested, 4.4% active. AID 504339; note: % is set by controls: 0 for no effect and ±100 for the full control effect; nearly all actives have a fitted effect of over 50% in size
PLK1 PBD inh – blocks phosphopeptide binding to human PLK1 polo-box domain; P53350; Plk1 PBD binding of FITC phosphopeptide, fluorescence polarization; Potency, µM, inactives show max response, negative = inhibition, actives largely listed as inhibitors; 360,000 tested, 2.8% active; note: series mostly up to about 57 µM; % is set by controls: 0 for no effect and ±100 for the full control effect; nearly all actives have a fitted effect of over 65% in size
Target sequence (P53350 whole entry, looked up, the tested form may be a part): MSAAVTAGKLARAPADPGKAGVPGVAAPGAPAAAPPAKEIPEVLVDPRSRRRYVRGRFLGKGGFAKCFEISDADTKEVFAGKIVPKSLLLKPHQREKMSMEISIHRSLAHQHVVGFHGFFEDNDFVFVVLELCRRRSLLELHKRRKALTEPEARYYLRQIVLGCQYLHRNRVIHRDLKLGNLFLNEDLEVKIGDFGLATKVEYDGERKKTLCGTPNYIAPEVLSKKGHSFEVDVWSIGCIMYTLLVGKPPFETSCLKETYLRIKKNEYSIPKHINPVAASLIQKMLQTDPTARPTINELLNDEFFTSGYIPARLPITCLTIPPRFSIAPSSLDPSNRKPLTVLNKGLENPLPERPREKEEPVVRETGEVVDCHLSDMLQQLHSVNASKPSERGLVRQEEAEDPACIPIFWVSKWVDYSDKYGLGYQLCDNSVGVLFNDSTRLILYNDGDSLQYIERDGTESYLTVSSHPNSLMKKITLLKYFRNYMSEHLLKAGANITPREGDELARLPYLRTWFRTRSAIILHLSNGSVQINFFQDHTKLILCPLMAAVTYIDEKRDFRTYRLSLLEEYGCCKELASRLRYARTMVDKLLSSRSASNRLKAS
HP1b chromo inh – inhibitors of HP1-beta chromodomain binding to methylated histone tails | P83916 | AlphaScreen HP1-beta / biotin-H3K9me3 peptide binding | Potency, µM (series often up to 114 µM), for the others: top-dose activity change, negative = inhibition, hits mostly inhibitors | 390,000 tested, 0.56% active; note: nearly all actives have a fitted effect of over 70% in size
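AlphaScreen: HP1-beta (50 nM) preformed 30 min with biotin-H3(1-18)K9me3 peptide (50 nM) in PBS pH 7.4, 0.01% Tween-20. Compound added for 30 min at RT, then streptavidin donor/nickel chelate acceptor beads (10 ug/mL) for 30 min.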
L3MBTL1 block – inhibitors of human L3MBTL1 | Potency, µM (highest dose often 57.1 µM), without a hit: at the highest dose activity, negative = inhibition, hits mostly inhibitors | 230,000 tested, 0.66% active | Q9Y468 | AID 485360 | AlphaScreen L3MBTL1–H3K9me1 peptide binding; note: % is set by controls: 0 for no effect and ±100 for the full control effect; nearly all actives have a fitted effect of over 60% in size
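First, the protein-peptide complex forms for 30 min at room temperature (L3MBTL1 50 nM, biotinylated H3K9me1 peptide 75 nM). Next, compounds are pin-transferred and incubated 30 min. Finally, AlphaScreen beads are added and read after 30 min.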
VDR inhibitor – inhibitors of human vitamin D receptor | P11473 | VDR-SRC2-3 peptide fluorescence polarization, 2 h | Potency, µM, for inactives: max response, negative = inhibition, hits mostly inhibitors | 400,000 tested, 0.93% active | AID 504847; note: % is set by controls: 0 for no effect and ±100 for the full control effect
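After 23 nl compound addition and a short centrifugation, plates sat for 2 hours at ambient temperature; polarization of fluorescence then indicated loss of VDR binding to peptide SRC2-3.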
BAZ2B block – BAZ2B (human) inhibition; 360,000 tested, 4.4% active; Potency, µM (top dose mostly 114 µM), for the others: at the highest dose activity change, negative = inhibition, most hits filed as inhibitors; Q9UIF8; AlphaScreen BAZ2B-H3K14Ac peptide displacement; AID 504333; note: % is set by controls: 0 for no effect and ±100 for the full control effect; nearly all actives have a fitted effect of over 60% in size
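AlphaScreen displacement: compounds (up to 110uM) incubated 30 min at room temperature with a preformed 50 nM BAZ2B/50 nM biotinylated H3K14Ac peptide complex in PBS pH 7.4 with Tween-20. Donor and acceptor beads at 10 ug/mL final added, 20 min light-protected before reading.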
* = called active by the depositor; ? = inconclusive; . = no result shown; ! = repeats disagree; [ ] = remark or other dose. Most compounds without a hit are left out; they make up all but 6.9% or so of the library. Calls come from the whole dose curve; as a rule, active = well fitted curve in the direction sought with a large enough effect; inconclusive = small, poorly fitted or top-dose-only effect, or another doubt; inactive = no such curve, though single readings can be large; an effect the other way counts as inactive or inconclusive. Potency is the fitted concentration of half-maximal effect.

SMILES	JMJD2A Tudor inh	PLK1 PBD inh	HP1b chromo inh	L3MBTL1 block	VDR inhibitor	BAZ2B block
C[C@@H]([C@@H](O)c1ccccc1)N(C)C(=O)Cc1ccccc1	-18%	-4%	35%	.	4%	.
C[C@H](N)Cc1cnc[nH]1	.	.	.	.	-6%	.
CC(=NCCCn1ccnc1)c1c(O)n(Cc2ccccc2)c(=O)[nH]c1=O	-19%	-9%	36%	.	-7%	?
CCN1C[C@]2(COC(=O)c3ccccc3N3C(=O)CC(C)C3=O)CC[C@H](OC)[C@@]34C5C[C@@H]6[C@@H](OC)C[C@@](O)(C5[C@H]6OC)[C@](O)([C@@H](OC)C23)[C@@H]14 (some centres not stated)	.	.	.	.	2%	.
Cn1c(=O)n(C)c2cc(CNCCc3ccccc3)ccc21	-3%	.	46%	.	5%	-33%
CC(=O)C1CCC2C3CCC4=CC(=O)CC[C@@]4(C)C3CC[C@]12C (some centres not stated)	.	.	.	.	45µM*	.
CCN(CC)c1ccc(CN2CC=C(c3ccc(F)cc3)CC2)cc1	50µM*	-3%	45µM*	.	5%	79µM*
Cc1cc(C=C2C(=O)NC(=S)NC2=O)c(C)n1C1CCCC1	-23%	?	25%	-20%	-21%	79µM*
COc1cc([C@@H]2c3cc4c(c(O)c3C[C@H]3COC(=O)[C@@H]32)OCO4)cc(OC)c1OC	-26%	.	25%	.	1%	.
O=C1C=CC2C3C(=O)N(c4ccccc4)C(=O)C3C1N2Cc1ccccc1 (configuration not stated)	-3%	?	44%	.	?	.
CCCCn1c(-c2nn(C)cc2Cl)n[nH]c1=S	7.9µM*	-12%	3%	-9%	6%	-2%[57.1 µM]
COC(=O)C1=CO[C@@H](C)[C@@H]2CN3CCc4c([nH]c5cc(OC)ccc45)[C@@H]3C[C@H]12	.	.	.	.	79µM*	.
O=C(Nc1nnc(-c2ccco2)o1)c1cccc2ccccc12	?	-10%	32%	18%	-10%	?
O=C(Cc1ccccc1)N1CCN(Cc2ccccc2Cl)CC1	18µM*	-4%	?	.	3%	20µM*
CCN(CC)CCO[C@H]1CC[C@@]2(C)C(=CC[C@@H]3[C@H]2CC[C@]2(C)C(=O)CC[C@H]32)C1	.	.	.	.	1%	.
CCC(C=C[C@@H]1OC(=O)C=C[C@H]1C)=C[C@H](C)CC=CC(C)=C[C@@H](C)C(=O)[C@@H](C)[C@H](O)[C@@H](C)CC(C)=CC(=O)O	.	.	.	.	1.6µM*	.
COc1cc2c(cc1/C=C/[N+](=O)[O-])OCO2	-23%	?	44%	.	25µM*	-30%
COc1ccc2c(c1OC)C(=O)OC2c1c(O)n(Cc2ccc(F)cc2)c(=O)[nH]c1=O (configuration not stated)	79µM*	?	21%	.	?	?
Cc1cccc(N(CC(=O)NCCSc2ccc(Cl)cc2)S(=O)(=O)c2ccccc2)c1C	4%	.	41%	.	-6%	-1%
C[N+]1(C)C2CCC1CC(OC(=O)c1ccco1)C2 (configuration not stated)	-8%	0%	32%	.	12%	-15%
CC(C)C[C@H]1C(=O)N2CCC[C@H]2[C@]2(O)O[C@](NC(=O)[C@@H]3C=C4c5cccc6[nH]cc(c56)C[C@H]4N(C)C3)(C(C)C)C(=O)N12	50µM*	?	-14%	-23%	79µM*	-34%
CCCCC(=O)N/N=C/c1c(O)n(CCc2ccccc2)c(=O)[nH]c1=O	79µM*	-8%	14%	-23%	-7%	?
Nc1ccc(Br)cc1C(=O)c1ccccc1	-11%	2%	30%	.	-6%	.
Cn1cnc(CCN)c1	14µM*	-6%	17%	.	-3%	.
COc1ccccc1NC(=O)c1oc2ccccc2c1NC(=O)COc1cccc(C)c1	-14%	.	43%	.	-16%	-3%
SMILES	JMJD2A Tudor inh	PLK1 PBD inh	HP1b chromo inh	L3MBTL1 block	VDR inhibitor	BAZ2B block
COc1ccc(OC)c(N2C(=O)/C(=C/c3ccco3)C(=O)NC2=S)c1	1.6µM*	2.4µM*	3.2µM*	.	?	1.4µM*
CCc1ccc(N2C(=O)NC(=O)/C(=C\c3cc(C)n(-c4cc(C(=O)O)cc(C(=O)O)c4)c3C)C2=O)cc1	50µM*	?	-14%[57 µM]	.	-13%	71µM*
C[C@@H]1C[C@@H]2[C@H]([C@H]3C=C(COC(=O)c4ccccc4)[C@@H](O)[C@]4(O)[C@@H](O)C(OC(=O)c5ccccc5)=C[C@@]14C3=O)C2(C)C	.	.	.	.	-5%	.
Cn1c(=O)n(C)c2cc(N3CCCC3)c(NC(=O)Nc3ccccc3)cc21	-22%	.	6%	.	-18%	50µM*
CC1([N+](=O)[O-])COP(=O)(Nc2ccc(Cl)cc2)OC1 (configuration not stated)	-1%	-3%	47%	.	89µM*	.
COc1ccc(OC)c(C2C(C#N)=C(N)Oc3c2c(C)nn3-c2ccc(C)cc2)c1 (configuration not stated)	-18%[11.4 µM]	30µM*	?	-3%	-17%	50µM*
c1ccc(CN2CCN(Cc3ccc4ccccc4c3)CC2)cc1	0.79µM*	-11%	?	-4%	2%	28µM*
CO[C@H]1[C@@H](O)CC(OC2[C@@H](O)CC(OC3[C@@H](O)C[C@H](OC4CC[C@@]5(C)C(CCC6C5CC(O)[C@]5(C)[C@H](C7=CC(=O)OC7)CCC65O)C4)O[C@@H]3C)O[C@@H]2C)O[C@@H]1C (some centres not stated)	.	.	.	.	-2%	.
O=C1OC(c2ccc(O)c(S(=O)(=O)O)c2)(c2ccc(O)c(S(=O)(=O)O)c2)c2c(Br)c(Br)c(Br)c(Br)c21	.	.	.	.	35µM*	.
C[C@@H]1O[C@@H](O[C@H]2CC[C@]3(C=O)C4CC[C@]5(C)[C@@H](C6=CC(=O)OC6)CC[C@]5(O)[C@@H]4CC[C@]3(O)C2)[C@H](O)[C@H](O)[C@H]1O (some centres not stated)	.	.	.	.	-1%	.
Cc1cc(=O)n2[nH]c(C)cc2n1	-7%[11.4 µM]	-14%	61%	.	-2%	5%
CCOCCSc1nc2c(c(-c3cccs3)c1C#N)CC/C2=C/c1cccs1	36%	-25%	130%	14%	-11%	11%
CC(=O)Oc1c2c(c(CC=C(C)C)c3c1C(=O)C1=CC4CC5C(C)(C)OC(C/C=C(\C)C(=O)O)(C4=O)[C@]15O3)OC(C)(CCC=C(C)C)C=C2 (some centres not stated)	.	.	.	.	1.3µM*	.
CCn1c(O)c(C=NCc2ccccc2)c(=O)[nH]c1=S	-21%	5%	6%	.	-1%	-19%
CC(=O)[C@@]1(O)CC[C@H]2[C@@H]3CCC4=CC(=O)CC[C@]4(C)[C@H]3CC[C@@]21C	-18%	-10%	39%	0%	-5%	1%
O=c1[nH]c(=S)[nH]c(O)c1C(c1ccccn1)c1c(O)[nH]c(=S)[nH]c1=O	?	-12%	18%	-8%	2%	20µM*
Cc1ccc(-c2cc(-c3ccc(C)cc3)[n+](-c3ccc(C(=O)O)cc3)c(-c3ccc(C)cc3)c2)cc1	?	-22%	17%	15%	-9%	-5%
